# From PubChem BioAssay AID2435 (The Scripps Research Institute Molecular Screening Center, 2010)
# Among all 320,000 compounds or so, about 1,000 (0.31%) were called active.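 How the source made its calls: active means activation above the mean of all tested compounds plus 3 SD, cutoff set per screening run (cut at about 20% in these data); inactive means the rest.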 Many of the other results were omitted from the sample, so actives are more common in it than they were.
# Target: Oxytocin receptor (Homo sapiens) (UniProt P30559)
# Experiment: human OXTR agonists, primary screen, fluorescence, CHO-OTR cells, Fluo-8 calcium (AID 2435);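 further: peak over basal fluorescence ratio from a 100 s FLIPR kinetic read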
# Conditions: Fluo-8 calcium fluorescence, at 3 µM, active compounds read high
# Sequence of Oxytocin receptor (Homo sapiens) (P30559 whole entry, looked up): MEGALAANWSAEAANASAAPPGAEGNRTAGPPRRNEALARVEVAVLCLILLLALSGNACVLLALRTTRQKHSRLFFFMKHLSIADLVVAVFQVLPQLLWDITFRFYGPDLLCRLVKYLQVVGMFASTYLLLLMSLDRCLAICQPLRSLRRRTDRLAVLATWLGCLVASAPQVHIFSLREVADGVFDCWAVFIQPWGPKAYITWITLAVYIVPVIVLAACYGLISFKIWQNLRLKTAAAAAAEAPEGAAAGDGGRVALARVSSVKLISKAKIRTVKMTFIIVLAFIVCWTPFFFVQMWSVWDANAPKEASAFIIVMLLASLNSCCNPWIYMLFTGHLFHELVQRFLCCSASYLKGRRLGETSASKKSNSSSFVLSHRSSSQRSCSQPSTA
row,Compound,activation
1,O=C(c1cc2nc(-c3ccccc3)cc(-c3ccccc3)n2n1)N1CCC2(CC1)OCCO2,-2.27% (inactive)
2,CC(Cc1ccccc1)NCCC(c1ccccc1)c1ccccc1 (stereo not given),23.9% (active)
3,O=C(Cc1ccc(Cl)cc1)NCCN1CCN(C(=O)Cc2ccc(Cl)cc2)CC1,1.31% (inactive)
4,CC(=O)NC(=O)NC(C)Cc1ccccc1 (stereo not given),-0.72% (inactive)
5,CC(Cc1ccccc1)NC=O (stereo not given),-0.34% (inactive)
